Source: PubChem (National Center for Advancing Translational Sciences (NCATS))
Only some compounds are listed: those with a hit (about 19% of all), similar ones and a draw of the others.
IL-1B inflam inh – qHTS for Inhibitors of Inflammasome Signaling: IL-1-beta AlphaLISA Primary Screen. THP-1 LPS/ATP IL-1B secretion, AlphaLISA, 16 h; active compounds read low. activity change, % at 57.5 µM. 360,000 compounds, 4.7% hits; in the data active = activity change below about -50%; inconclusive = mostly about -30% to -49%
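THP-1 cells pretreated 1 hr with compounds (up to 57.5 uM final), then stimulated with LPS (250 ng/mL final) plus ATP (1.25 mM final); secreted IL-1B measured by AlphaLISA after 16 hr, decreased signal indicating inhibition.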
HT1080-NT tox – qHTS for induction of synthetic lethality in tumor cells producing 2HG: qHTS for the HT-1080-NT fibrosarcoma cell line. Potency, µM (highest dose often 46.1 µM), most hits filed as cytotoxic. 360,000 compounds, 1.6% hits. HT-1080-NT fibrosarcoma viability, CellTiter-Glo ATP luminescence, 48 h. AID 686970, 2013;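 also: NT is the 2HG producing partner of a matched IDH1 knockdown line; nearly all actives have a fitted effect of over 55% in size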
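Viability of the 2HG-overproducing fibrosarcoma line after 48 hours of compound exposure at 37 degrees C was determined by luminescence with CellTiter-Glo, and concentration-effect curves were then fitted and categorized.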
TDP1 cell noCPT – qHTS for Inhibitors of human tyrosyl-DNA phosphodiesterase 1 (TDP1): qHTS in cells in absence of CPT; DT40 Tdp1-/- hTDP1 cells, no CPT, ATP luminescence, 48 h; Potency, µM (top dose mostly 46.2 µM), usual class: inhibitors; 420,000 compounds, 15% hits; AID 686978, 2013; also: nearly all actives have a fitted effect of over 55% in size
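Readout: luminescence from CellTiter-Glo after 30 min in the dark at RT. Cells: DT40 Tdp1-/- with stable hTDP1, 400/well. Exposure: compounds alone, ≥48 hr, 37 °C.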
HT1080 IDH1KD tx – qHTS for induction of synthetic lethality in tumor cells producing 2HG: qHTS for the HT-1080-IDH1KD cell line | HT-1080 IDH1 knockdown viability, ATP luminescence, 48 h | Potency, µM (top dose mostly 46.1 µM), usual class: cytotoxic | 360,000 compounds, 2% hits | AID 686971, 2013
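After a 2 h attachment period, IDH1KD HT-1080 cells took pin-transferred compound for 48 h at 37 °C; ATP-based luminescence after 10 min room-temperature reagent incubation reported viability.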
TDP1 cell CPT – qHTS for Inhibitors of human tyrosyl-DNA phosphodiesterase 1 (TDP1): qHTS in cells in presence of CPT; 420,000 compounds, 12% hits; chicken DT40 Tdp1-/-;hTDP1 cells + 20 nM CPT, ATP luminescence, 48 h; Potency, µM (top dose mostly 46.2 µM), usual class: inhibitors; AID 686979, 2013; also: nearly all actives have a fitted effect of over 55% in size
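Chicken DT40 Tdp1-/- cells complemented with human TDP1, 400 cells/well, exposed to compounds plus 20 nM camptothecin for at least 48 h at 37 C; viability read as ATP content by CellTiter-Glo luminescence.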
Numbers stand for hits; [ ] = another dose, or the depositor's remark. Unless noted, calls follow the shape of the dose curve; as a rule, active = well fitted curve in the direction sought with a large enough effect; inconclusive = small, poorly fitted or top-dose-only effect, or another doubt; inactive = no such curve, though single readings can be large; an effect the other way counts as inactive or inconclusive.

For CC1(Oc2cccc(F)c2)CCN(Cc2ccc(-c3ccccn3)cc2)C1 (stereo not drawn) the results were IL-1B inflam inh inactive, HT1080-NT tox inactive, TDP1 cell noCPT 18µM, HT1080 IDH1KD tx inactive and TDP1 cell CPT inconclusive.
CCOc1ccccc1N1CCN(Cc2cnc(-c3ccccc3)[nH]2)CC1 was read as IL-1B inflam inh inconclusive, HT1080-NT tox inactive, TDP1 cell noCPT 23µM, HT1080 IDH1KD tx inactive and TDP1 cell CPT inconclusive.
CCOc1nc2c(c(=O)n(C)c(=O)n2C)n1Cc1ccccc1Cl was read as IL-1B inflam inh inactive, HT1080-NT tox inactive, TDP1 cell noCPT 12µM, HT1080 IDH1KD tx inactive and TDP1 cell CPT 16µM.
For Cc1cccc(-c2cnc(C(O)c3ccc(F)c(C)c3)[nH]2)c1 (stereo not drawn) the results were IL-1B inflam inh inactive, HT1080-NT tox inactive, TDP1 cell noCPT inconclusive, HT1080 IDH1KD tx inactive and TDP1 cell CPT inactive.
Screening Cc1ccc(NC(=O)COC(=O)C2(c3ccc(Cl)cc3)CCCC2)cc1 returned IL-1B inflam inh inconclusive, HT1080-NT tox inconclusive, TDP1 cell noCPT 23µM, HT1080 IDH1KD tx inconclusive and TDP1 cell CPT 23µM.
For Cc1ccc(NC(=S)NC(=O)c2ccc(F)cc2)cc1S(=O)(=O)Nc1cccc(Cl)c1 the results were IL-1B inflam inh inconclusive, HT1080-NT tox 6.5µM, TDP1 cell noCPT 5.8µM, HT1080 IDH1KD tx 2.9µM and TDP1 cell CPT 5.2µM.
`COc1ccc(N2CCN(C(=O)CN3CCN(C(c4ccccc4)c4ccccc4)CC3)CC2)cc1` gave IL-1B inflam inh inactive, HT1080-NT tox inactive, TDP1 cell noCPT 23µM, HT1080 IDH1KD tx inactive and TDP1 cell CPT inconclusive.
Screening CC(C#N)(NC(=O)CN1CCN(S(=O)(=O)c2ccccc2Cl)CC1)C1CC1 (stereo not drawn) returned IL-1B inflam inh inactive, HT1080-NT tox inactive, TDP1 cell noCPT inactive, HT1080 IDH1KD tx inactive and TDP1 cell CPT inactive.
CC(NC(=O)CSc1nc2c(c(C(F)(F)F)n1)CCc1ccccc1-2)c1ccccc1 (stereo not drawn) was read as IL-1B inflam inh inactive, HT1080-NT tox inactive, TDP1 cell noCPT 23µM, HT1080 IDH1KD tx inactive and TDP1 cell CPT inconclusive.
Screening N#Cc1ccc(C2=NC(C(F)(F)F)(C(F)(F)F)c3c(n(Cc4ccco4)c(=O)[nH]c3=O)N2)cc1 returned IL-1B inflam inh inactive, HT1080-NT tox inactive, TDP1 cell noCPT inactive, HT1080 IDH1KD tx inactive and TDP1 cell CPT inactive.
NC(=O)c1c(NC(=O)c2ccncc2)sc2c1CCCC2 was read as IL-1B inflam inh inactive, HT1080-NT tox inactive, TDP1 cell noCPT 16µM, HT1080 IDH1KD tx inactive and TDP1 cell CPT inconclusive.
`Oc1ccc(C=Nc2ccccc2-c2nc3ccccc3[nH]2)c(O)c1` gave IL-1B inflam inh inactive, HT1080-NT tox inactive, TDP1 cell noCPT inactive, HT1080 IDH1KD tx inactive and TDP1 cell CPT inactive.
Cc1[nH]c2ccccc2c1SCc1ccccc1 was read as IL-1B inflam inh inactive, HT1080-NT tox inactive, TDP1 cell noCPT inconclusive, HT1080 IDH1KD tx inactive and TDP1 cell CPT inconclusive.
`Cc1ccc(S(=O)(=O)N2CCN(C(=O)c3cc4c(s3)CCC(C)C4)CC2)cc1` (stereo not drawn) gave IL-1B inflam inh inactive, HT1080-NT tox inactive, TDP1 cell noCPT 16µM, HT1080 IDH1KD tx inactive and TDP1 cell CPT inconclusive.
For Cc1cccc(CNc2ccnc(-c3ccccc3CN(C)C)n2)c1 the results were TDP1 cell noCPT 7.3µM and TDP1 cell CPT 13µM.
Screening CCN1CCN(C(=O)CN(c2cccc(Br)c2)S(=O)(=O)c2ccccc2)CC1 returned IL-1B inflam inh inactive, HT1080-NT tox inactive, TDP1 cell noCPT inactive, HT1080 IDH1KD tx inactive and TDP1 cell CPT inactive.
Cc1ccc(S(=O)(=O)NC(=O)C2(C)CCN2C(=O)c2ccccc2)cc1 (stereo not drawn) was read as IL-1B inflam inh inactive, HT1080-NT tox inactive, TDP1 cell noCPT inactive, HT1080 IDH1KD tx inactive and TDP1 cell CPT inactive.
`COc1ccc(OC)c(NC(=S)N2CCC(C(O)(c3ccccc3)c3ccccc3)CC2)c1` gave IL-1B inflam inh inactive, HT1080-NT tox inactive, TDP1 cell noCPT inconclusive, HT1080 IDH1KD tx inactive and TDP1 cell CPT inactive.
